About 3,300 (8.5%) of roughly 39,000 compounds were called active. The sample holds actives, similar compounds and a random draw of the others, so the mix is not that of the screen.

The assay deals with HepG2. Put plainly: cytotoxicity call (relative viability < 0.9). The note with it: 10 µM.
As for `O=c1[nH]ccn(-c2ccccc2)c1=O`, the cytotoxicity call was “active”.
For `C[C@@H]1CCCCO[C@@H](CN(C)C(=O)Cc2ccccc2)[C@@H](C)CN([C@H](C)CO)C(=O)c2cc(NC(=O)NC3CCCCC3)ccc2O1`, the cytotoxicity call is “inactive”.
For `COc1cc2c(=O)c(-c3ccc4c(c3)OCO4)coc2c2c1OC(C)(C)C=C2`, the cytotoxicity call was “active”.
As to `COc1cccc(C#Cc2cnc3c(c2)C(=O)N([C@@H](C)CO)C[C@@H](C)[C@H](CN(C)C(=O)C2CCC2)O3)c1`, the cytotoxicity call is “inactive”.
Next, `COCC(=O)N1C[C@H](C)[C@H](OC)CN(C)C(=O)c2cc(NC(=O)c3ccc(OC)cc3)ccc2OC[C@H]1C`: “inactive”; `Cc1noc(C)c1NC(=O)Nc1ccc2c(c1)C(=O)N([C@@H](C)CO)C[C@H](C)[C@@H](CN(C)Cc1ccccc1)OCCCC[C@H](C)O2`: “inactive”; `C[C@@H]1CN([C@@H](C)CO)C(=O)Cc2cc(NC(=O)Nc3ccccc3)ccc2O[C@H]1CN(C)Cc1ccc(-c2ccccc2)cc1`: “active”.
Regarding `C[C@@H]1CN([C@@H](C)CO)C(=O)c2cc(/C=C/c3ccccc3)cnc2O[C@H]1CN(C)C(=O)C1CCOCC1`, the cytotoxicity call was “inactive”.
The result for `CC(C)NC(=O)N(C)C[C@@H]1Oc2ccc(NC(=O)CCCN(C)C)cc2C(=O)N([C@H](C)CO)C[C@H]1C` reads “inactive”; that for `O=C(O)Cc1ccc(CO)cc1`, “inactive”.
For the molecule `C[C@H](CO)N1C[C@H](C)[C@H](CN(C)C(=O)NC2CCCCC2)OCCCC[C@H](C)Oc2ccc(NC(=O)c3ccncc3)cc2C1=O`, the cytotoxicity call was “inactive”.
Next, `COc1ccc(S(=O)(=O)Nc2ccc3c(c2)CC(=O)N([C@@H](C)CO)C[C@H](C)[C@@H](CN(C)Cc2ccc(-c4ccccc4)cc2)O3)cc1`: “inactive”.
Next, `CC(C)OC(=O)[C@H](C)N[P@](=O)(OC[C@H]1O[C@@H](n2ccc(=O)[nH]c2=O)[C@@](C)(O)[C@@H]1O)Oc1ccccc1`: “inactive”; `C[C@H](CO)N1C[C@H](C)[C@@H](CN(C)Cc2ccncc2)OCCCC[C@H](C)Oc2ccc(NC(=O)C3CCCCC3)cc2C1=O`: “inactive”; `Cc1noc(C)c1S(=O)(=O)N(C)C[C@H]1Oc2ccc(NC(=O)c3ccncc3)cc2C(=O)N([C@H](C)CO)C[C@@H]1C`: “inactive”.
For the molecule `COc1cccc(-c2cnc3c(c2)C(=O)N([C@H](C)CO)C[C@H](C)[C@H](CN(C)S(=O)(=O)c2cccc(F)c2)O3)c1`, the cytotoxicity call is “inactive”.
Next, `CN1CCN(C(=O)C[C@@H]2CC[C@@H]3[C@@H](COc4ccc(NC(=O)c5cscn5)cc4C(=O)N3C)O2)CC1`: “inactive”; `C[C@@H]1CN([C@H](C)CO)C(=O)c2cc(NS(=O)(=O)c3ccc(F)cc3)ccc2O[C@@H]1CN(C)S(=O)(=O)c1ccccc1`: “inactive”.
The result for `C[C@H]1CN([C@@H](C)CO)C(=O)c2cccc(NC(=O)Nc3cccc4ccccc34)c2O[C@H]1CN(C)Cc1ccc(Oc2ccccc2)cc1` reads “active”; that for `Cc1ccc(NC(=O)CC(C)C)cc1`, “inactive”.
Next, `Cc1ncsc1-c1ccc(CNC(=O)[C@@H]2C[C@@H](O)CN2C(=O)[C@H](C(C)C)N2Cc3ccccc3C2=O)cc1`: “inactive”; `C[C@@H]1CCCCO[C@@H](CN(C)Cc2ccc(C(F)(F)F)cc2)[C@H](C)CN([C@H](C)CO)C(=O)c2cc(NC(=O)Nc3ccc(F)cc3)ccc2O1`: “inactive”; `Cn1c(=O)c2c(ncn2CC(=O)N2CCN(c3ccccc3F)CC2)n(C)c1=O`: “inactive”.
For the molecule `O=C(O)C[C@@H]1CC[C@H]2[C@@H](COC[C@@H](O)CN2S(=O)(=O)c2ccc(F)cc2)O1`, the cytotoxicity call is “inactive”.
Next, `C[C@@H]1CN([C@@H](C)CO)C(=O)c2cc(NC(=O)CCC(F)(F)F)ccc2O[C@@H]1CN(C)Cc1ccc(-c2ccccc2)cc1`: “inactive”; `Cc1ccccc1C(OCCN(C)C)c1ccccc1.O=C(O)CC(O)(CC(=O)O)C(=O)O` (stereo not drawn): “inactive”.
Take `Cc1noc(C)c1S(=O)(=O)Nc1ccc2c(c1)C(=O)N([C@@H](C)CO)C[C@@H](C)[C@@H](CN(C)C(=O)Nc1ccc3c(c1)OCO3)O2`: the cytotoxicity call was “inactive”.
The result for `CC(C)(C)OC(=O)CC[C@]1(C(=O)NCc2ccccc2)N=C(c2ccc(OCCCO)cc2)O[C@H]1c1ccccc1` reads “active”; that for `CC(=O)O[C@H]1CC[C@]2(C)[C@H]3CC[C@@]4(C)[C@H](c5ccoc5)OC(=O)[C@H]5O[C@]54[C@]3(C)[C@H](OC(C)=O)C[C@H]2C1(C)C`, “inactive”; that for `Cc1noc(C)c1NC(=O)Nc1ccc2c(c1)CC(=O)N([C@H](C)CO)C[C@@H](C)[C@H](CN(C)Cc1ccc(Cl)c(Cl)c1)O2`, “inactive”.
Next, `N#CCCn1nc2c(c1N)CCC2`: “inactive”; `COc1ccc(CN(C)C[C@H]2Oc3ccc(NC(=O)CCCCCC(=O)Nc4ccccc4N)cc3CC(=O)N([C@@H](C)CO)C[C@H]2C)cc1`: “active”; `C[C@@H]1CN([C@H](C)CO)C(=O)c2cc(NS(=O)(=O)c3ccc(F)cc3)ccc2O[C@H]1CN(C)S(=O)(=O)c1cn(C)cn1`: “active”.
The result for `C[C@@H]1CN([C@@H](C)CO)S(=O)(=O)c2ccc(-c3cccc(C#N)c3)cc2O[C@H]1CN(C)C(=O)c1ccncc1` reads “inactive”; that for `Cc1ccc(S(=O)(=O)N2C[C@H](O)COC[C@H]3O[C@H](CC(=O)NCc4ccc(Cl)c(Cl)c4)CC[C@@H]32)cc1`, “inactive”; that for `COc1ccc(S(=O)(=O)N(C)C[C@H]2OCCCC[C@@H](C)Oc3ccc(NS(C)(=O)=O)cc3C(=O)N([C@H](C)CO)C[C@@H]2C)cc1`, “inactive”.
Consider `O=c1[nH]c(=O)c2ccccc2o1`, for which the cytotoxicity call is “inactive”.
The result for `COc1cc2c(cc1OC)CN(C[C@H]1C[C@H](c3ccccc3)O[C@H](c3ccc(NC(=O)CCCCCCC(=O)NO)cc3)O1)CC2` reads “active”.

The values are drawn from the antibiotic and cytotoxicity screens of Wong et al. (2023).
